Laboratory results published in PubChem BioAssay (NCI).
About 83,000 compounds went through this panel and 20% of them were active in at least one assay; those are over-represented in the sample as a whole.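 Growth was measured after 48 h exposure to one concentration of compound in 96-well plates. Values under 10 count as active.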 A number with no mark means an inactive call. Active and inactive are the calls of the source.

The molecules below were run on MDA-MB-468 breast (assay: NCI-60 one-dose screen, 48 h (100 = growth as untreated, 0 = no growth, -100 = all killed)). Settings: 10 µM unless noted.
In the case of `C=C1CCC2C3(C)COC(c4cccc(Cl)c4)OC3CCC2(C)C1/C=C/C1=CCOC1=O` (stereo not given), the growth is reported as 43.6%.
Molecule `O=C1OC(C(Cl)(Cl)Cl)OC1C(Cl)(Cl)Cl` (stereo not given) has a growth of 109%.
`Cc1ncc(C(=O)Nc2ccc(CN3CCN(C)CC3)c(C(F)(F)F)c2)cc1C#Cc1cnc(N)c2ccc(C#N)cc12` showed a growth of 48.2%.
`CSc1nc2sc3cc(Cl)c(Cl)cc3n2c(=N)c1C#N` was tested, and the growth was 72.6%.
`CCN1CCN(c2nc(C)cc(N(CCCNc3ccnc4cc(Cl)ccc34)Cc3ccco3)n2)CC1` showed a growth of 84.2%.
`C=C(C)C(=O)O[C@H]1C[C@@]2(C)OC(=CC2=O)[C@H](C)[C@H](O)[C@H]2OC(=O)C(=C)[C@@H]21` gave a growth of 24.7%.
Work on `O=C1/C(=C/c2ccc(-c3cccc(C(F)(F)F)c3)o2)SC(=S)N1CCc1ccc(O)cc1` yielded a growth of 95%.
In the case of `COc1ccc(C2=CC(c3ccc(OC)cc3Br)N3C=CSC3=N2)cc1` (stereo not given), the growth is reported as 17.4%.
`CCOc1ccc(N=C(C)Nc2ccc(OCC)cc2)cc1` showed a growth of 116%.
Work on `Cc1nc2ccccc2c(/C=C/c2ccccc2)c1C(=O)/C=C/c1ccc(Cl)cc1` yielded a growth of 19.4%.
For `O=C(NCC(c1ccsc1)N1CCCCCC1)c1ccc(C(F)(F)F)cc1` (stereo not given), the growth was 95.3%.
With `COc1ccc(NC(=O)[C@H](C)N)cc1C(=O)Nc1cccc(-c2cc(=O)c3c(OC)c(OC)c(OC)cc3o2)c1` the growth was 58.5%.
In the case of `CC1=NNC(=O)C1CCC(=O)N/N=C(\C)c1ccc2ccccc2c1` (stereo not given), the growth is reported as 119%.
`Nc1ccc(Br)cn1` showed a growth of 93.6%.
Molecule `C=CCn1c(SCC(=O)Nc2ccc(C(=O)/C=C/c3cc(OC)c(OC)c(OC)c3)cc2)nnc1-c1c[nH]c2ccccc12` has a growth of 37%.
For `COc1ccccc1-[n+]1cc(-c2ccc(-c3ccccc3)cc2)n2c1CCCCC2`, the growth was -23.5% (active).
For `COc1ccc(NC(=O)c2cccc(-c3cc(=O)c4c(O)c(OC)c(OC)cc4o3)c2)cc1`, the growth was 84.3%.
`C/C(O)=C(\C=N\C(N)=S)C(=O)Nc1ccccc1` gave a growth of 92.8%.
`COc1ccc(-c2nc3sc4c(c3c(=O)[nH]2)CCCCCC4)cc1` was tested, and the growth was 98.5%.
`O=c1oc2ccc(F)cc2c(=O)n1-c1ccc(Cl)cc1F` was tested, and the growth was -1.59% (active).
`O=C1CNc2cc(Cl)ccc2N1` showed a growth of 117%.
In the case of `CN(C)CCNc1nc2ccccc2c2c(=O)c3cc(F)ccc3sc12`, the growth is reported as -28.1% (active).
In the case of `CCn1c(=O)n(C)c2c(=O)n(C)c(=O)n(C)c21`, the growth is reported as 103%.
Work on `CC(=O)c1nc2ccccc2n1CCn1cc(CC(N)C(=O)O)c2ccccc21` (stereo not given) yielded a growth of 118%.
With `CO[C@@]12[C@@H]3NC3CN1C1=C(C(=O)C(N)=C(C)C1=O)[C@@H]2COC(N)=O` (stereo not given in full) the growth was -14.1% (active).
With `O=C(NCc1cccnc1)c1ccc([N+](=O)[O-])o1` the growth was 69.5%.
Molecule `COc1ccc(/C=c2\sc3n(c2=O)NC2C(N=3)N(C)C(=O)N2C)cc1` (stereo not given) has a growth of 99%.
`COc1cccc(/C=N\NC(=O)c2ccncc2)c1O` showed a growth of 64.4%.
`COc1cc(Cn2cc3c(c2)-c2onc(CO)c2CC3)cc(OC)c1OC` was tested, and the growth was 81.6%.
With `COc1cc2c(cc1OC)C(C(CCCCCC(CCC(C)C)C1NCCc3cc(OC)c(OC)cc31)CCC(C)C)NCC2` (stereo not given) the growth was -87.1% (active).
`O=C(Nc1ccc(Cl)c(C(F)(F)F)c1)Nc1ccc(-c2cccnc2)cc1N1CCC(CO)CC1` was tested, and the growth was 12.6%.
`COCCOc1cnc2ccn([C@H](C)c3nnc4c(F)cc(-c5cnn(C)c5)cn34)c(=O)c2c1` gave a growth of 96.7%.
In the case of `CCOC(=O)C(CSC(c1ccccc1)(c1ccccc1)c1ccccc1)NC(=O)C(CSC(c1ccccc1)(c1ccccc1)c1ccccc1)NC(c1ccccc1)(c1ccccc1)c1ccccc1` (stereo not given), the growth is reported as 101%.
Molecule `O=C(CCCCNC(=O)c1cc(=O)c(O)co1)Nc1ccccc1` has a growth of 35%.
Work on `CC1(C)S(=O)(=O)OCCOS1(=O)=O` yielded a growth of 101%.
`O=C(c1c[nH]c2ccccc12)c1n[nH]c(=S)n1-c1ccc([N+](=O)[O-])cc1` showed a growth of 106%.
With `COc1ccc(C=C2c3ccccc3-c3ccccc32)cc1` the growth was 41.3%.
With `CC(=O)O[C@H]1CC[C@]2(C)[C@H]3CC=C4[C@@H]5CC(C)(C)CC[C@]5(C(=O)NCCNCCN)CC[C@@]4(C)[C@]3(C)CC[C@H]2C1(C)C` the growth was -78.2% (active).
With `COc1ccc2nc(-c3ccc(-c4noc(-c5cc(OC)c(OC)c(OC)c5)n4)cc3)[nH]c2c1` the growth was 68.2%.
In the case of `O=C(CSc1nnc(-c2ccc(NC(=O)c3cccnc3)cc2)o1)N[C@@H](Cc1ccc(O)cc1)C(=O)O`, the growth is reported as 110%.
